In the supplement of paper PMC10681739:

Target: RUNX1 (UniProt Q01196)
Experiment: RUNX1 binding intensity (PBM fluorescence) in presence of ETS1, normalised to RUNX1-only experiment (arbitrary fluorescence units); higher = stronger binding
Conditions: RUNX1 concentration 2 nM; ETS1 concentration 25 nM
Protocol: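 Cooperative gcPBM on 36-bp genomic probes with neighbouring ETS1 and RUNX1 sites. Recombinant human RUNX1 (2 nM) was incubated alone or with ETS1 (25 nM) and detected with anti-RUNX1 antibody plus Alexa488 secondary. Values are medians over 4 replicate spots; the RUNX1+ETS1 data were normalised to the RUNX1-only data. The probes sit in constant array flanks that are not printed.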
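Also: Full-length recombinant human ETS1 or RUNX1 bound to double-stranded 36-bp genomic probes on microarrays, detected by protein-specific primary antibody and Alexa488 secondary, spot fluorescence as median of four replicate spots.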

Sequence of RUNX1 (Q01196 whole entry): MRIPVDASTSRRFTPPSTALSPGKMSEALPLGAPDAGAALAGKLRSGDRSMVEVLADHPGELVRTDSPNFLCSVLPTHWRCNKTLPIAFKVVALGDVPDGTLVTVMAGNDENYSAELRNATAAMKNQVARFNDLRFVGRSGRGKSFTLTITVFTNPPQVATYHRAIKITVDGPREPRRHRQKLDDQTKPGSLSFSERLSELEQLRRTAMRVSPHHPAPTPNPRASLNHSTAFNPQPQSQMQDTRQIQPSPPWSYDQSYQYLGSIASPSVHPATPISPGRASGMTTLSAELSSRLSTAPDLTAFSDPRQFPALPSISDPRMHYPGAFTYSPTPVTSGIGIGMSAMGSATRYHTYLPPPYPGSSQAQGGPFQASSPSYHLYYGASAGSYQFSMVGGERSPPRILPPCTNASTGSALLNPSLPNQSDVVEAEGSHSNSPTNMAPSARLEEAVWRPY

Sequence	RUNX1 binding intensity
GCACCACCGGAAGTAGGGCTCAACCACCGCTCATTT	1980
TGGTTCCACCGACCGGAAGGGCCACAAGGATCCCCG	1250
GCTGACCCGGAAGCGCTCGTGACCACCATCTCCGAC	1370
GCGATCGGAGCGGAAGTGGAGCTACCGCCACCGCCG	1290
GGGGCAGCTTCCGGCAGGAGAGCCCGCATTCACGGC	2360
CCTACACTTCCCAGAGAACCTAGCGGTTACGCCAAC	1560
CTTGCTTAACGCTTCCTGAGGGGTGGTTTGGGTTTT	953
CTTTCTGGTTTCCTTCCTTTTTGGTTTTGGTTTCAT	2830
ATCAGAGCGGAAATCTCAGTCTTGTGTGGGGACCTG	919
GTTTGAAGGGAAGTGGGTGTTGACCTGCGGGCAACT	969
AGCCCGGCTTCCGGCGCGTGCCGCTGCGGCTGCAGG	1370
TTTACAGGAAATATCCAGAACAGGTAAACCCACAGA	926
GAGGAGGAAAGCGGAAGCGCTGCCCGCAGTGGTAGG	1270
CTTCTACTTCCTGCCCCGCCCCCAGCTGTGGTCACA	3430
GGGTCGCGGCCTTCCGGCGAACGCGGTTACCGTGGA	1380
AAATCACATACCCGGAAACCACATGCACAGAAGTGG	2090
AGTTGGTTCCTTCCGGTGGGTTTGTGGGCTTGGGGT	1880
TCCACATCCTGCTCCTCGGGTTTGCGGCGAGGACTC	2660
GTGGGGGTGACAGGATGCGGGTAGAGGGCTCAGCCA	1460
TGGCTGTGAGCTGCAGGATGTGGTCAGGAGAGGAAG	2310

Sequence	RUNX1 binding intensity
AGGGTTACAATTTCCGTAAACCACAGAAGCAGCAGA	2560
GGGTTGGGTGCCGGATGCGGTGAGTGAGGTTCTCAT	4260
TGCGACGGAAGCAGGAACTTGCTAACCACAAAACCC	3420
AGCTCTAAGGTTCCGCCTGCGGGCAGCAAGCGGAGG	902
AATGATTACCTAACAGGAAAACCACATTGGTCATTT	1130
TCCGCCCGCGGATGCTGAGAACCGCAGCTGCACAAG	827
CTCACTCATCTGACTTCCTGCGGTTTACGACAACAG	17400
AACCCGGAAGTGGACACGGAGCTCGGCTGCGGCTCC	1530
ATTTTTCCTTCCTTCTCCCGTCCCCGCAGAGTGCAA	1520
AGCTTGACGAAGGCTTCCTGTGGTTTGGGTTGATGT	1530
ACCCCAAGCCCAGGATGTGGTTTGGCCACTATTGAG	2030
GAGTACAGGAAATGCAAAGTAAAACCACAGTGAGAT	1850
TCACTCTAACAGGATATTGTGGTTAACTATGTTGCC	14800
TCCCCACACTTCCGGCCCCGCCCGCACAGCCGCACC	5780
TCTAGTTCTGGTTTCCGGACCGCATTCGGAACTAGA	1350
CTGTCCGCGACATCCGGGACCTGCGGGACCGCCGAT	1760
ATTTCCATTTCCGGACTCTTCTCCTGCCCGCAGGGC	3660
GTTCAGCGGACGGCTTCCTGCGGCTTGCTGGGGCCG	1000
GCCATTAAAGCAGCTTCCTGTGGGCGCGGCGCAGGA	1010
GGCGGTGCACTCTGGGAAATGTGGTTTTCGCGGCGC	1500
